From PubChem BioAssay (NCI)
The panel holds about 79,000 compounds, 15% with a hit somewhere; the sample as a whole holds those more often. No stated cut-off is given here; in the data, active means growth inhibition above about 70%; inactive means the rest.

Columns and labels:
[1] = NCI Yeast Anticancer Drug Screen. Data for the rad50 strain (AID 155);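 further: 0% = growth of vehicle-only cultures of the same strain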; details: S. cerevisiae rad50 strain growth inhibition; at 50.0 µM; hits give high values
Summary of the method: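 Vehicle-treated cultures provide the reference for the growth inhibition reported for compound-exposed, repair-deficient yeast.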

[2] = NCI Yeast Anticancer Drug Screen. Data for the mec2-1 strain (AID 157); details: S. cerevisiae mec2-1 strain, at 50.0 µM, hits give high values
Summary of the method: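 Vehicle-treated cultures served as reference for growth inhibition of compound-exposed mec2-1 yeast.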

[3] = NCI Yeast Anticancer Drug Screen. Data for the sgs1 mgt1 strain (AID 161);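 further: 0% = growth of cultures given vehicle only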; details: S. cerevisiae sgs1 mgt1 strain, at 50.0 µM, hits give high values
Summary of the method: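 Genetically altered yeast, compound exposure, growth inhibition relative to vehicle.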

[4] = NCI Yeast Anticancer Drug Screen. Data for the cln2 rad14 strain (AID 165);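 further: 0% = growth equal to vehicle treated cultures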; details: S. cerevisiae cln2 rad14 strain, at 50.0 µM, hits give high values
Summary of the method: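 Each compound was tested on cln2 rad14 yeast. Inhibition of growth was calculated against vehicle-exposed controls.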

[5] = NCI Yeast Anticancer Drug Screen. Data for the bub3 strain (AID 167); details: S. cerevisiae bub3 mutant strain, at 50.0 µM, hits give high values
Summary of the method: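 Mutant yeast screening strain plus compound; vehicle-treated cultures serve as the 0% inhibition reference.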

[6] = NCI Yeast Anticancer Drug Screen. Data for the mlh1 rad18 strain (AID 175); details: S. cerevisiae mlh1 rad18 strain growth inhibition; at 50.0 µM; hits give high values
Summary of the method: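 Vehicle-treated cultures served as the reference for growth inhibition in a yeast strain carrying DNA damage repair alterations exposed to each compound.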

Measured: growth inhibition

CCOC(=O)/C(C#N)=C(O)/C(=C\c1ccc(Br)cc1)NC(=O)c1ccccc1
inactive: [1] -29.9% | [2] -12.9% | [3] -24.2% | [4] 13.2% | [5] -4.25% | [6] -15.1%

CC(C)(C#N)CCCCC(C)(C)C#N
inactive: [1] 3.1% | [2] 0.7% | [3] 1.2% | [4] 11.8% | [5] 12.4% | [6] 3.8%

Cc1ccc(S(=O)(=O)N/N=C/C(C)(C)C)cc1
inactive: [1] 17.4% | [2] -3.25% | [3] 8.95% | [4] -19% | [5] -6.75% | [6] 16.6%

Nc1nc(NCc2ccccc2)cc(=O)[nH]1
inactive: [1] 3.35% | [2] -20.8% | [3] -5.25% | [4] -0.4% | [5] -20.8% | [6] -2.75%

O=C(Nc1cccc(C(F)(F)F)c1)C(=O)C(C(=O)c1ccc(Cl)c(Cl)c1)C1OC(=O)c2ccccc21 (configuration not stated)
inactive: [1] 34.9% | [2] 19.2% | [3] -1.35% | [4] 63.6% | [5] 45.4% | [6] 37.4%

CN(C)CCNC(=O)C(C)(C)Oc1ccc(C(=O)c2ccc(Cl)cc2)cc1Cl
inactive: [1] -1.55% | [2] 6.1% | [3] -18.1% | [4] -21.6% | [5] -30.8% | [6] 40.2%

CC(=O)OCCOCNC(=S)N/N=C/c1cc([N+](=O)[O-])ccc1O
inactive: [1] 25.9% | [2] -2.75% | [3] 15.6% | [4] 42% | [5] 10.7% | [6] -0.05%

N#CC(C(=N/O)/C(=N\O)C(C#N)c1ccccc1)c1ccccc1 (configuration not stated)
inactive: [1] -3.35% | [2] -11.1% | [3] 2.55% | [4] -4% | [5] -5.75% | [6] 25.1%

S=C(N/N=C\c1ccccc1)Nc1ccccc1
inactive: [1] 6.65% | [2] -1.05% | [3] -8.2% | [4] 8.65% | [5] 10.8% | [6] 14.9%

Cc1cc(-c2ccccc2N)nc2ccccc12
inactive: [1] 47.5% | [2] 2.35% | [3] 30.4% | [4] 31.3% | [5] 15.9% | [6] 26.6%

C[N+]1(C)CCCC1
inactive: [1] 24.5% | [2] 5.5% | [3] 24.2% | [4] 7.6% | [5] 35.5% | [6] 16.1%

COc1ccc(NS(=O)(=O)c2ccc(NCc3c4ccccc4nc4ccccc34)cc2)nn1
inactive: [1] -13.3% | [2] 8.2% | [3] 17.2% | [4] 29.7% | [5] -0.45% | [6] 18.5%

COC1C=CC2OC(c3ccccc3)OCC2O1 (configuration not stated)
inactive: [1] -16.2% | [2] 9.1% | [3] -9.6% | [4] -35% | [5] 10% | [6] -1.65%

CCCCCCCCCCCCOP(=O)(O)OCC(N)C(=O)O (configuration not stated)
inactive: [1] 10.7% | [2] 9.2% | [3] -11.4% | [4] -39.8% | [5] -18% | [6] -19.3%

O=S1(=O)OC(c2ccc(O)cc2)(c2ccc(O)cc2)c2ccccc21
inactive: [1] 31.6% | [2] -25.9% | [3] 3.1% | [4] 9% | [5] -11.9% | [6] 18.6%

Cc1c[nH]c2nc(C)n(-c3ccccc3F)c(=N)c12
inactive: [1] -8.5% | [2] -2.75% | [3] -9.35% | [4] -8.7% | [5] -10.8% | [6] -0.95%

CCC(C=NCCBr)(CCC(=O)OC)CCC(=O)OC
inactive: [1] -7.9% | [2] 16.2% | [3] -13.9% | [4] -8.4% | [5] 12.4% | [6] 10.2%

CC(=O)Nc1c(CCCCc2ccccc2)[nH]c(=O)[nH]c1=O
inactive: [1] 1.8% | [2] 22.5% | [3] 25.8% | [4] 1.4% | [5] 17% | [6] -0.95%

N#Cc1ccc(OCCCCCOc2ccc(C#N)cc2)cc1
inactive: [1] -11.2% | [2] -0.65% | [3] -1.15% | [4] -43.1% | [5] -2.6% | [6] -5.8%

COc1ccc(-c2c([O-])oc(-c3ccccc3)[n+]2C)cc1
inactive: [1] 17.8% | [2] -18.4% | [3] -6.2% | [4] 7.3% | [5] 3.1% | [6] -4.1%

CC1(C)CCCC(OC(=O)c2ccc([N+](=O)[O-])cc2)C1 (configuration not stated)
inactive: [1] 10.4% | [2] -17.5% | [3] -1.3% | [4] -2.05% | [5] 7.5% | [6] -10.6%

C[C@]12CCC(=O)CC1CCCC2=O (some centres not stated)
inactive: [1] 9.9% | [2] -10.8% | [3] 6.4% | [4] 24.1% | [5] -6.7% | [6] 19.8%

CC1=NC(C(=O)O)CC1C (configuration not stated)
inactive: [1] 1.15% | [2] 4% | [3] -5.35% | [4] -7.7% | [5] 1.45% | [6] -1.3%

COC1=CC(=O)C(CCC(C)=O)=CC1=O
inactive: [1] -41.3% | [2] -29.6% | [3] -9.55% | [4] -16.4% | [5] 15.2% | [6] -4.3%

Cc1cccc(-c2nnc3s/c(=C\c4ccc5c(c4)OCO5)c(=O)n23)c1
inactive: [1] -20.1% | [2] -12.2% | [3] -1.45% | [4] 11.7% | [5] 4.35% | [6] 0.65%

OC1CCC2OC12 (configuration not stated)
inactive: [1] 7.3% | [2] 0.55% | [3] 18.2% | [4] 0.4% | [5] -1.3% | [6] 2%

COc1cc(C2SCCCCCCCCCCSC(c3ccc(O)c(OC)c3)SCCCCCCCCCCS2)ccc1O (configuration not stated)
inactive: [1] -24.6% | [2] -24.8% | [3] -29.2% | [4] -18.9% | [5] -30.2% | [6] -6.9%

CNC(=O)C1CCCN1C(=O)C(Cc1cnc[nH]1)NC(=O)C1CCC(=O)N1 (configuration not stated)
inactive: [1] -21.2% | [2] -13.9% | [3] -11.6% | [4] 11.9% | [5] -14.1% | [6] -16.8%

CCN(CC)C(=O)CCC1CCCCC1
inactive: [1] -35% | [2] -18.9% | [3] -11.9% | [4] -39.3% | [5] -14.1% | [6] -23.5%

CC(=O)OC12C(C)=C(C)C(=O)N1c1ccccc1N2C(C)=O (configuration not stated)
inactive: [1] -20.8% | [2] 2.55% | [3] 6.7% | [4] 15.9% | [5] 6.15% | [6] 11.1%

COC(=O)CCCCCCC/C=N/Nc1ccc([N+](=O)[O-])cc1[N+](=O)[O-]
inactive: [1] 6.9% | [2] 22% | [3] 4.7% | [4] 8.85% | [5] 7.3% | [6] 17.4%

COC(=O)NCP(=O)(CNC(=O)OC)CNC(=O)OC
inactive: [1] 13.8% | [2] 1.4% | [3] -1.35% | [4] 8.65% | [5] -4% | [6] 10.7%

C=CCOC(=O)C(C)(C)OC(C)=O
inactive: [1] 13.9% | [2] 5.9% | [3] 10.8% | [4] 3.15% | [5] 2% | [6] -1.85%

Cc1nc2ccccc2c(=O)n1C(C)(C)CCl
inactive: [1] 10.1% | [2] 30.6% | [3] 11.1% | [4] -14.7% | [5] 30.3% | [6] 19.9%

CCOC(=O)C(CC(c1ccc2c(c1)OCO2)C(C(=O)N(C(C)C)C(C)C)[N+](=O)[O-])C(=O)OCC (configuration not stated)
inactive: [1] 54.9% | [2] 21.4% | [3] 60.5% | [4] 16.2% | [5] 11.8% | [6] 26.4%

CCCCCCCCCCCCSCCSCCC
inactive: [1] -19.1% | [2] -10.7% | [3] 1% | [4] -14.6% | [5] -7.35% | [6] 4.5%

CC(C)(C)C(=O)C(C#N)C(=O)C(C)(C)C
inactive: [1] 8.75% | [2] -19.9% | [3] -7.45% | [4] 16.1% | [5] -19.9% | [6] -14.2%
